Hits are enriched below; roughly 19% of the tested compounds scored in any of these assays.
DT40 TDP1 no CPT: qHTS for Inhibitors of human tyrosyl-DNA phosphodiesterase 1 (TDP1): qHTS in cells in absence of CPT. actives 15% (n = 420,000). Potency, µM (doses to about 46.2 µM), hits mostly inhibitors. AID 686978, 2013. DT40 Tdp1-/- hTDP1 cells, no CPT, ATP luminescence, 48 h; further: nearly all actives have a fitted effect of over 55% in size
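Compound effects on proliferation are scored in DT40 Tdp1-/-;hTDP1 cells in the absence of CPT. ATP levels (CellTiter-Glo luminescence) are recorded after a ≥48 hr, 37 °C incubation.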
HepG2 viability: qHTS for Inhibitors of TGF-b: Cytotox Counterscreen; HepG2 CAGA-GFP viability, ATP luminescence, 18 h; Potency, µM (highest dose often 46.1 µM), most hits filed as cytotoxic; actives 0.76% (n = 410,000); AID 588856, 2011
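CellTiter-Glo luminescence gave cytotoxicity after 18 hours at 37 degrees C. The cells were HepG2 CAGA-GFP in 1% FBS DMEM, stimulated with 500 pg/mL TGF-beta after compound addition. %Activity was normalised to no-cell wells (complete cell-killing) and DMSO (no toxicity), and curves were fitted and classified.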
TDP1 cell CPT: qHTS for Inhibitors of human tyrosyl-DNA phosphodiesterase 1 (TDP1): qHTS in cells in presence of CPT. actives 12% (n = 420,000). AID 686979, 2013. chicken DT40 Tdp1-/-;hTDP1 cells + 20 nM CPT, ATP luminescence, 48 h. Potency, µM (top dose mostly 46.2 µM), actives largely listed as inhibitors; further: nearly all actives have a fitted effect of over 55% in size
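Cell growth measured by CellTiter-Glo luminescence after a minimum 48 h, 37 C compound exposure with 20 nM CPT in Tdp1-knockout DT40 cells stably expressing hTDP1, seeded 400/well; qHTS titration format.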
IL-1B inflam inh: qHTS for Inhibitors of Inflammasome Signaling: IL-1-beta AlphaLISA Primary Screen | THP-1 LPS/ATP IL-1B secretion, AlphaLISA, 16 h; stronger effect = lower value | activity change, % at 57.5 µM | actives 4.7% (n = 360,000) | AID 743279, 2014; in the data active means activity change below about -50%; inconclusive means mostly about -30% to -49%
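THP-1 cells pretreated 1 hr with compounds (up to 57.5 uM final), then stimulated with LPS (250 ng/mL final) plus ATP (1.25 mM final); secreted IL-1B measured by AlphaLISA after 16 hr, decreased signal indicating inhibition.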
S-ASM inh: Inhibitors of Secretory Acid Sphingomyelinase (S-ASM): qHTS. AID 504937, 2011. placental ASM, HMU-PC fluorogenic substrate, 60 min. Potency, µM (top dose mostly 57.5 µM), most hits filed as inhibitors. Sphingomyelin phosphodiesterase (Homo sapiens), P17405. actives 0.006% (n = 340,000)
Target sequence (P17405 47-631 limits assumed): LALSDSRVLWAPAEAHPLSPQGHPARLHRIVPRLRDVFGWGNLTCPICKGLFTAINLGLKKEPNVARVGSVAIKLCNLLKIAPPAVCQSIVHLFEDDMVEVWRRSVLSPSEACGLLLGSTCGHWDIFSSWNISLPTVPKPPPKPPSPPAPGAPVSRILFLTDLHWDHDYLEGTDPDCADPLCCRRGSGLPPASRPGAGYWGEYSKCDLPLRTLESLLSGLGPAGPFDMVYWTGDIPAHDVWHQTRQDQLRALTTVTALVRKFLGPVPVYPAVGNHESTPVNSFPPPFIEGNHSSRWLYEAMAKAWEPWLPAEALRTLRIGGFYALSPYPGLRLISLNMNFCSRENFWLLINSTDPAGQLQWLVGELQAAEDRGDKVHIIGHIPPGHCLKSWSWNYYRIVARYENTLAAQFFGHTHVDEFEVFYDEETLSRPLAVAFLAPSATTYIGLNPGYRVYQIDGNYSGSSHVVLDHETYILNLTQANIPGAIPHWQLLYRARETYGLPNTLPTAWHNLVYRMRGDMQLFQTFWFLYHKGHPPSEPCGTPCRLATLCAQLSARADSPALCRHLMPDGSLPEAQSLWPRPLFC
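Human placenta-derived ASM enzyme was preincubated with compound for 10 minutes at room temperature, then given fluorogenic substrate HMU-PC0 (9 uM final) for 60 minutes at 37 °C; a pH 10 stop preceded fluorescence reading at Ex 386/Em 447 nm.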
TGFb SMAD3 inh: qHTS for Inhibitors of TGF-b. HepG2 CAGA-GFP TGF-b/SMAD3 reporter, GFP fluorescence, 18 h; TGF-beta stimulated, 500 pg/mL final. Potency, µM (doses to about 46.1 µM), actives largely listed as inhibitors. actives 1.2% (n = 410,000); further: nearly all actives have a fitted effect of over 65% in size
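HEPG2 CAGA-GFP, 1000 cells/well; 2 h settle, 37 C; cpd via pin tool; TGF-b 500 pg/mL final; 18 h, 37 C; GFP imaging ex488/em500-530; %Activity normalised to -TGF-b and +DMSO controls; CRC fit, curve class.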
Of the large screens only hits and unclear results are named; the others gave an inactive call. Unless noted, the call rests on the fitted dose curve; in most records, active means well fitted curve in the direction sought with a large enough effect; inconclusive means small, poorly fitted or top-dose-only effect, or another doubt; inactive means no such curve, though single readings can be large; an effect the other way counts as inactive or inconclusive.

CCOC(=O)c1c(C)oc2c(CC(=O)c3ccccc3)c(Cl)c(O)c(O)c12	DT40 TDP1 no CPT inconclusive, TDP1 cell CPT inconclusive, TGFb SMAD3 inh inconclusive
Cc1ccc(N=C2NC(=O)/C(=C/c3cn(C)c4ccccc34)S2)cc1C	DT40 TDP1 no CPT 18µM, TDP1 cell CPT 18µM, S-ASM inh inconclusive
Cc1ccc(S(=O)(=O)N2CCC(C(=O)Nc3ccc(S(=O)(=O)N4CCCC4)cc3)CC2)cc1	DT40 TDP1 no CPT 14.6µM, TDP1 cell CPT inconclusive
CC(=O)Nc1ccc(S(=O)(=O)N2CCC(N3CCN(Cc4ccc(C)cc4)C(=O)C3=O)CC2)cc1	none (no result: IL-1B inflam inh, S-ASM inh)
CCC(C)c1ccc(S(=O)(=O)N2CCN(C(=O)COc3ccc4c(C)cc(=O)oc4c3)CC2)cc1 (stereo not drawn)	DT40 TDP1 no CPT 14.6µM, TDP1 cell CPT inconclusive
S=C(NCc1ccccn1)Nc1ccc(Br)cc1Cl	none
COc1ccc(NC(=O)CCN=C2NS(=O)(=O)c3ccccc32)cc1S(=O)(=O)N(C)C	DT40 TDP1 no CPT inconclusive
Cc1ccc(NS(=O)(=O)c2ccc(NC(=O)C3CC3)cc2)cc1C	DT40 TDP1 no CPT inconclusive, TDP1 cell CPT 18.4µM
CC1N=C2c3ccccc3N=C(SCC(=O)NCCc3ccccc3)N2C1=O (stereo not drawn)	none (no result: IL-1B inflam inh, S-ASM inh)
CC12CCC(C(=O)N3CCN(C(c4ccccc4)c4ccccc4)CC3)(OC1=O)C2(C)C (stereo not drawn)	DT40 TDP1 no CPT 18.4µM, TDP1 cell CPT inconclusive
C=CCOC(=O)C1=C(C)NC(=S)NC1/C=C/c1ccccc1 (stereo not drawn)	DT40 TDP1 no CPT inconclusive, TDP1 cell CPT inconclusive, TGFb SMAD3 inh inconclusive
Cc1ccc2c(c1)-c1c(ssc1=S)C(C)(C)N2C(=O)c1ccco1	DT40 TDP1 no CPT 16µM, TDP1 cell CPT inconclusive, IL-1B inflam inh -57, TGFb SMAD3 inh inconclusive
Cc1cccc(NNC(=O)C(=O)NNc2cccc(C)c2)c1	none
Cc1c(NC(=O)c2nn(CC(C)C)c(=O)c3ccccc23)c(=O)n(-c2ccccc2)n1C	none
O=C(Nc1nc(-c2ccc(Br)cc2)cs1)c1cccnc1	none
C/C(=N\NC(=O)c1cccnc1)c1ccccc1	none
COc1ccc(-c2sc3ccccc3c2/C=C/c2ccncc2)cc1	DT40 TDP1 no CPT 16µM, TDP1 cell CPT inconclusive, TGFb SMAD3 inh inconclusive
Cn1c(N2CCN(C(c3ccccc3)c3ccccc3)CC2)nc2ccccc21	DT40 TDP1 no CPT 18.4µM, TDP1 cell CPT inconclusive, IL-1B inflam inh -84.1, TGFb SMAD3 inh inconclusive
COCCN1CCC(CNCc2cn(-c3cc(C)ccc3C)nc2-c2ccccc2)C1 (stereo not drawn)	DT40 TDP1 no CPT 6.5µM, TDP1 cell CPT inconclusive, TGFb SMAD3 inh inconclusive
C=CCNC(=O)c1c(N)n(-c2ccc3c(c2)OCO3)c2nc3ccccc3nc12	DT40 TDP1 no CPT 13µM, TDP1 cell CPT 12µM
COc1ccc(CCNC(=O)C2CCN(S(=O)(=O)c3ccc(C)cc3)CC2)cc1OC	none
O=C(CC1C[C@H](C(=O)N2CCOCC2)[C@@]2(CCC3CCCC3)c3[nH]c4ccccc4c3CCN2C1=O)NCCN1CCOCC1 (stereo partly drawn)	DT40 TDP1 no CPT inconclusive, TDP1 cell CPT inconclusive
Cc1ccc(C2CC(=O)Nc3cc4c(cc32)OCCO4)s1 (stereo not drawn)	DT40 TDP1 no CPT inconclusive, TDP1 cell CPT inconclusive
CN1CC=C2C(C#N)=C(N)C(C#N)(C#N)C(c3cccc(Cl)c3Cl)C2C1 (stereo not drawn)	DT40 TDP1 no CPT inconclusive, TDP1 cell CPT 23.1µM, IL-1B inflam inh -103.2
Cc1cn2c(=O)c(C(=O)N3CCN(c4ccccc4Cl)CC3)cnc2s1	none
CS(=O)(=O)Nc1ccc2c(c1)[C@@H]1C[C@@H](CC(=O)NCc3cccnc3)O[C@H](CO)[C@@H]1O2	none (no result: S-ASM inh)
FC(F)(F)c1cc(-c2ccco2)nc(-n2cnc3ccccc32)n1	none
COc1cccc(C(O)c2nc(-c3cccc(C(F)(F)F)c3)cs2)c1 (stereo not drawn)	DT40 TDP1 no CPT 0.58µM, TGFb SMAD3 inh inconclusive (no result: S-ASM inh)
COc1cccc(C(=O)NCCc2csc(-c3ccc(Cl)cc3)n2)c1	DT40 TDP1 no CPT inconclusive, TDP1 cell CPT 16µM, TGFb SMAD3 inh 13µM (no result: IL-1B inflam inh, S-ASM inh)
Cn1ncc(N=Cc2c(O)ccc3ccccc23)c1C(=O)Nc1cccc(Cl)c1	DT40 TDP1 no CPT 23µM, TDP1 cell CPT inconclusive
CC(=O)c1ccc(N2CCN(C(=O)c3cc4c(s3)CCCC4)CC2)cc1	DT40 TDP1 no CPT inconclusive, TDP1 cell CPT 23µM, TGFb SMAD3 inh inconclusive
C/C(CC(=O)Nc1ccccn1)=N\NC(=O)c1cccc(C)c1	none
Cc1ccc(-c2nc(CCNC(=O)c3ccc(C)c(C)c3)cs2)cc1	DT40 TDP1 no CPT 16µM, TDP1 cell CPT inconclusive (no result: IL-1B inflam inh, S-ASM inh)
CCCN1CNc2c(c(=O)[nH]c(=S)n2CCc2cccc(OC)c2)C1	DT40 TDP1 no CPT inconclusive (no result: HepG2 viability, IL-1B inflam inh, S-ASM inh, TGFb SMAD3 inh)
CC(=O)N1CCCN(Cc2cn(-c3cccc(C)c3)nc2-c2cccc(F)c2)CC1	DT40 TDP1 no CPT 16µM, TDP1 cell CPT inconclusive
COc1ccc(OC)c(-c2nc(CN3CCN(C(=O)c4ccco4)CC3)c(C)o2)c1	DT40 TDP1 no CPT inconclusive
Cc1c(NC(=O)Nc2ccc(Cl)cc2)c(=O)n(-c2ccccc2)n1C	none
O=C(Nc1ccc2ccccc2c1)C(c1ccccc1F)n1c(=O)c(-c2cc3ccccc3[nH]2)nc2ccccc21 (stereo not drawn)	DT40 TDP1 no CPT inconclusive, TDP1 cell CPT inconclusive (no result: HepG2 viability, S-ASM inh, TGFb SMAD3 inh)
COc1ccccc1NC(=O)C1CCN(c2ncnc3c2nc2n3CCCCC2)CC1	DT40 TDP1 no CPT 18µM, TDP1 cell CPT 23µM, IL-1B inflam inh inconclusive
COc1cc(-c2cccc([C@H]3[C@@H]4C=CC[C@@H](C)[C@@H]4C(=O)N3Cc3ccccc3)c2)cc(OC)c1OC	DT40 TDP1 no CPT 7.31µM, TDP1 cell CPT 8.2µM, IL-1B inflam inh inconclusive, S-ASM inh inconclusive, TGFb SMAD3 inh inconclusive
CC(C)n1c(SCC(=O)Nc2ccccc2N2CCOCC2)nc2c1c(=O)n(C)c(=O)n2C	DT40 TDP1 no CPT inconclusive
COc1cccc(NC(=O)C2CCCN(S(=O)(=O)c3cccc4nsnc34)C2)c1 (stereo not drawn)	DT40 TDP1 no CPT 16µM, TDP1 cell CPT inconclusive

From PubChem BioAssay
